# Measured values published in PubChem BioAssay.
# Assay: MM1S cell viability effects, profiling panel, calcein-AM fluorescence, 48 h, basal (AID 1165);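 note: viability of MM1S multiple myeloma cells under basal unstimulated conditions; test concentration not given here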
# Settings: higher = more signal
row,SMILES,z-score
1,COCCOC(=O)N1C(=O)[C@@]2(c3ccccc31)[C@H](C(=O)N1CCN(c3ncccn3)CC1)[C@H]1C(=O)O[C@H](c3ccccc3)[C@H](c3ccccc3)N1[C@@H]2c1ccccc1OCCO,0.0079
2,Cc1ccc(C(C)CC(O)C2C=CC3C(=O)N(C)C(=O)C3N2Nc2ccccc2)o1 (stereo not given),-0.144
3,CC1CC/C=C\[C@H]2OC34C=CCN(CCN5CCOCC5)C(=O)[C@H]3N(CCCO)C(=O)[C@@H]4C2C(=O)O1 (stereo not given in full),1.22
4,CCCNC(=O)[C@@]1(c2ccc([N+](=O)[O-])cc2)CC(=O)N(C(C)C)[C@@H]1c1ccc(CO)cc1,0.167
5,C=C(COC)/C(=C/C[C@H](OC(C)=O)c1ccccc1OCCO)c1cc(C(=O)OC)ccc1OC,-3.06
6,CC(C)C(=C=CC[C@H](O)c1ccccc1OCCO)C[C@H](O)COCc1ccccc1,-2.9
7,CCCC[C@H]1OB(O)C[C@H]2C1=C(COc1ccccc1)C[C@H]1C(=O)C=CC(=O)[C@H]12,-3.27
8,Cc1ccc(N2C(=O)c3ccccc3[C@](C)(C(=O)NCCCN(C)C)[C@@H]2c2ccc(CO)cc2)nc1,-0.629
9,CCCCC(O)C1C=CC2C(=O)N(c3ccccc3)C(=O)C2N1Nc1ccc([N+](=O)[O-])cc1 (stereo not given),-0.72
10,C=CCC(OC(C)=O)[C@@H]1[C@@H](N(Cc2ccc(-c3cccc(C(F)(F)F)c3)o2)C(=O)c2ccc(-c3ccccc3)cc2)c2cc(OCCCO)ccc2N1C(=O)c1ccc2ccccc2c1 (stereo not given in full),0.0723
11,C=C(CCCC)/C(=C/C[C@H](OC(C)=O)c1cccc(OCCO)c1)c1cnc2ccccc2c1,-3.13
12,OCCCC1=CC(c2ccc(CN3CCCC3)cc2)N(Cc2cccc(OC(F)(F)F)c2)CC1 (stereo not given),-3.3
13,C=C(COC)C(=O)CC[C@H](OC(=O)c1cccnc1)c1ccc(OCCO)cc1,-1.93
14,COc1ccc(C(O)C2C=CC3C(=O)N(c4ccccc4)C(=O)C3N2Nc2ccc(C#N)cc2)cc1OCc1ccccc1 (stereo not given),0.333
15,C=CCNC(=O)[C@H]1[C@@H]2C(=O)O[C@@H](c3ccccc3)[C@@H](c3ccccc3)N2[C@@H](c2ccc(OCCO)cc2)[C@]12C(=O)Nc1ccc(C#CC3(O)CCCCCC3)cc12,-2.27
16,CC[C@@H]1C=C(C(=O)O)[C@H](c2ccc(OC)cc2)N1S(=O)(=O)c1ccc(C)cc1,0.107
17,O=C1C2C=CC(C(O)C3CCCCC3)N(n3cnnc3)C2C(=O)N1Cc1ccccc1 (stereo not given),-0.453
18,[N-]=[N+]=NCc1ccccc1[C@@H]1OC(c2ccc(OCCCO)cc2)=N[C@]1(Cc1ccccc1N=[N+]=[N-])C(=O)O,-1.82
19,COC(=O)c1cccc([C@H]2OC(=CC(=O)OC(C)C)C[C@@H](c3cccc(C(=O)OC)c3)O2)c1,-3.15
20,CN(C)CCCNC(=O)[C@@]1(Cc2ccccc2I)c2ccccc2C(=O)N(C2CCCCC2)[C@H]1c1ccc(CO)cc1,-3.78
21,O=C1NC(=O)C2C1C=CC(C(O)c1ccc(B(O)O)cc1)N2Nc1ccc(Cl)cc1Cl (stereo not given),-1.62
22,COC(=O)[C@@]1(Cc2ccccc2)[C@H]2c3cc(C(=O)N(C)C)n(CCO)c3C[C@H]2CN1C(=O)c1ccccc1,-0.0531
23,C=C(CCCC)C(=O)CC[C@H](OC(=O)c1ccccc1-c1ccccc1C(=O)O)c1ccc(OCCO)cc1,-3.19
24,O=C1OCCC=C[C@H]2OC34C=CCN(c5ccc6ccccc6c5)C(=O)[C@H]3N(CCO)C(=O)[C@@H]4C12 (stereo not given in full),0.508
25,COc1cc(CO)cc(I)c1O[C@H]1C=C(C(=O)NCCO)C[C@@H]2O[C@H]12,0.264
26,COCCOC(=O)N1C(=O)[C@@]2(c3cc(C#CCC(C(=O)OC)C(=O)OC)ccc31)[C@H](C(=O)Nc1nc3ccccc3s1)[C@H]1C(=O)O[C@H](c3ccccc3)[C@H](c3ccccc3)N1[C@@H]2c1ccc(OCCO)cc1,-0.733
27,CC(C)C[C@H]1NC(=O)C([C@@H](C)OCc2ccccc2)NC(=O)[C@@]23C(=O)N[C@@H](Cc4ccccc4)C2[C@H](C)[C@@]2(C)O[C@H]2C3/C=C/C/C=C\CNC1=O (stereo not given in full),-0.936
28,C=C(COC)/C(=C/C[C@@H](OC(C)=O)c1ccccc1OCCO)c1cnc2ccccc2c1,-2.48
29,COc1ccc([Si](C)(C)[C@@H]2[C@@H](CC(=O)N3CCC[C@H]3CO)O[C@]3(C(=O)N(Cc4ccc(N5CCOC5=O)cc4)c4ccccc43)[C@H]2C)cc1,-2.64
30,COC(=O)[C@@]1(Cc2ccccc2)[C@H]2c3cc(C(=O)N(C)C)n(CCSC(=N)N)c3C[C@H]2CN1C(=O)c1ccccc1,-0.948
